Source: PMC5540273 (PLoS ONE, 2017)

Tests used:
Settings in all cases: concentration: 1 μM, replicates: in singlicate; n = 1
PKAC-alpha = test system: T1, PKAC-alpha
T1 construct: gene PRKACA

PKAC-beta = test system: T2, PKAC-beta
T2 construct: gene PRKACB

PKMYT1 = test system: PKMYT1
PKN1 = test system: PKN1
PKN2 = test system: PKN2
PLK1 = test system: PLK1
PLK2 = test system: PLK2
PLK3 = test system: PLK3
PLK4 = test system: PLK4
PRKCD = test system: PRKCD
PRKCE = test system: PRKCE
PRKCH = test system: PRKCH
PRKCI = test system: PRKCI
PRKCQ = test system: PRKCQ
PRKD1 = test system: PRKD1
PRKD2 = test system: PRKD2
PRKD3 = test system: PRKD3
PRKG1 = test system: PRKG1
PRKG2 = test system: PRKG2
PRKR = test system: T3, PRKR
T3 construct: gene EIF2AK2
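Further: KINOMEscan kinase panel screen.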

Compound	%Inh (PKAC-alpha)	%Inh (PKAC-beta)	%Inh (PKMYT1)	%Inh (PKN1)	%Inh (PKN2)	%Inh (PLK1)	%Inh (PLK2)	%Inh (PLK3)	%Inh (PLK4)	%Inh (PRKCD)	%Inh (PRKCE)	%Inh (PRKCH)	%Inh (PRKCI)	%Inh (PRKCQ)	%Inh (PRKD1)	%Inh (PRKD2)	%Inh (PRKD3)	%Inh (PRKG1)	%Inh (PRKG2)	%Inh (PRKR)
O=C(Nc1n[nH]c2nc(-c3ccccc3)c(Br)cc12)C1CC1 [SB-708998]	0%	2%	8%	21%	0%	10%	0%	0%	2%	0%	0%	15%	26%	0%	0%	0%	17%	14%	0%	0%
COc1cc(Nc2nccc(N3CCC(NC(=O)C(C)c4ccc(Cl)cc4)C3)n2)cc(OC)c1OC (centres unmarked) [GSK1379757]	0%	0%	0%	19%	0%	0%	0%	0%	0%	0%	0%	14%	0%	0%	0%	0%	0%	1%	4%	0%
Cc1nc(N(C)[C@H]2CN(C(=O)CC#N)CC[C@H]2C)c2cc[nH]c2n1	17%	0%	4%	0%	12%	0%	5%	0%	0%	2%	0%	8%	9%	10%	0%	1%	66%	2%	0%	5%
Fc1cccc(CSc2nnc(-c3ccc4c(c3)CCO4)o2)c1	29%	0%	24%	0%	0%	0%	6%	11%	21%	7%	0%	0%	3%	15%	0%	12%	0%	0%	26%	0%
CCn1c(-c2ccoc2)nc2cnccc21 [SB-733887]	0%	0%	0%	7%	0%	5%	0%	0%	15%	0%	7%	0%	9%	0%	2%	0%	27%	0%	0%	0%
COC(=O)c1c(-c2ccccc2)c2cc(Br)ccc2c(=O)n1Cc1ccc(NC(=O)CCC(=O)O)cc1	33%	0%	10%	0%	0%	0%	14%	5%	15%	0%	0%	7%	0%	21%	0%	0%	0%	0%	0%	0%
O=C(Nc1n[nH]c2cc(-c3ccccc3F)ccc12)C1CC1 [SB-733371]	0%	20%	0%	0%	14%	0%	0%	3%	9%	0%	21%	0%	0%	0%	0%	0%	0%	0%	0%	0%
O=C1NC(=O)C(c2ccccc2)=C1Nc1cccc(O)c1 [SB-390534]	0%	5%	0%	0%	21%	0%	20%	27%	11%	5%	17%	0%	9%	0%	0%	3%	0%	8%	2%	100%
Cc1ccc(Oc2ccc(Nc3ncnc4cc[nH]c34)cc2C)cn1	19%	0%	8%	50%	0%	50%	12%	11%	20%	5%	0%	27%	7%	9%	0%	2%	8%	0%	23%	8%
Nc1ncnc2c1ncn2-c1cccc(F)c1 [SKF-97560]	21%	0%	0%	4%	0%	34%	22%	25%	9%	1%	3%	0%	22%	20%	0%	10%	9%	0%	10%	0%
